# The full list was thinned out, with hits kept by preference.
# PD-1 reverse act = reversal of PD-1 mediated T-cell inhibition. 29,000 tested, under 10 active. primary human CD4 T cells, PD-L1 beads, CellTiter-Glo 96 h. activation, % (concentration not given with the values). AID 2316; call rule not given here
# MITF inh = MITF inhibition | 37,000 tested, 0.28% active | TRPM1 promoter luciferase, luminescence, 24 h | inhibition, % (no concentration beside the values); in the data active = inhibition above about 85%; inconclusive = no clear call, values can overlap the other calls; inactive = below about 68%;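 also: human melanocyte line stably carrying TRPM1 promoter luciferase reporter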
# Hedgehog inh = Sonic Hedgehog pathway inhibition; inhibition, % (test concentration not listed); 22,000 tested, 2.1% active; Shh-LIGHT2 Gli-luciferase reporter, 30 h;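 active = mean inhibition across valid replicates above about 65%, limit read from the data; inconclusive = mean under the limit, yet half or more replicates past it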;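 also: pathway switched on by Shh-conditioned medium diluted 1 in 25 in low serum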
# Hits are given with their value; 0 = inactive; ? = inconclusive; - = no result given.
SMILES,PD-1 reverse act,MITF inh,Hedgehog inh
COc1ccc(-n2c(SCC(N)=O)nnc2-c2cccnc2)cc1,0,0,-
CCOC(=O)c1nn(-c2ccccc2)c(C#N)c1NC(=O)c1nn(CC)cc1Br,0,0,66
CC1(C)CC[C@]2(C(=O)O[C@@H]3O[C@H](CO)[C@@H](O)[C@H](O)[C@H]3O)CC[C@]3(C)C(=CCC4[C@@]5(C)CC[C@H](O[C@@H]6O[C@H](CO)[C@@H](O)[C@H](O)[C@H]6O)[C@@](C)(CO)C5CC[C@]43C)[C@@H]2C1 (stereo partly drawn),0,0,0
C[C@H]1CN([C@@H](C)CO)C(=O)Cc2cc(N(C)C)ccc2O[C@@H]1CN(C)Cc1ccc(Cl)c(Cl)c1,-,0,0
C[C@@H]1O[C@@H](O[C@@H]2[C@@H](O)[C@H](O[C@@H]3[C@@H](O)[C@H](C)O[C@@H](O[C@H]4[C@H](O[C@H]5CC[C@@]6(C)C(CC[C@]7(C)C6CC=C6[C@@H]8CC(C)(C)CC[C@]8(C(=O)O)CC[C@]67C)[C@]5(C)CO)OC[C@H](O)[C@@H]4O)[C@@H]3O)O[C@H](CO)[C@H]2O[C@@H]2O[C@H](CO)[C@@H](O[C@@H]3OC[C@@H](O)[C@H](O)[C@H]3O)[C@H](O)[C@H]2O)[C@H](O)[C@H](O)[C@H]1O (stereo partly drawn),0,0,77.7
COc1ccc(-n2c(-c3cccc(OC)c3)csc2=NCc2cccnc2)cc1,0,0,70.8
O=C(CSc1nc(-c2ccccc2)cc(C(F)(F)F)n1)c1ccccc1,0,0,-
Oc1ccc(-c2nc(-c3ccc(F)cc3)c(-c3ccncc3)[nH]2)cc1,-,0,74
COc1ccc(NC(=O)N(C)C[C@H]2Oc3ccc(NS(=O)(=O)c4ccc(Cl)cc4)cc3C(=O)N([C@H](C)CO)C[C@@H]2C)cc1,-,0,0
N#CC(C#N)=C(Nc1ccc(Br)cc1)SCc1ccc(F)cc1,0,0,108.8
C=C(C)[C@@H]1Cc2c(ccc3c2O[C@H]2COc4cc(OC)c(OC)cc4[C@@]2(O)C3=O)O1,0,0,0
CC1=C2CCC(C(=O)O)=CC2C(C(C)C)CC1 (stereo not drawn),0,0,0
COc1cc2c(cc1OC)[C@@H]1C(=O)c3ccc4c(c3O[C@@H]1CO2)CCC(C)(C)O4,-,?,94
OC(CN1CCN(c2cccc(Cl)c2)CC1)C(c1ccccc1)c1ccccc1 (stereo not drawn),-,0,95
C[C@H]1CN([C@@H](C)CO)C(=O)c2cccc(NC(=O)c3ccc(-c4nccs4)cc3)c2O[C@@H]1CN(C)C(=O)Nc1ccc2c(c1)OCO2,0,0,0
Cc1ccc(N(C(C)C(=O)Nc2ccc(C(F)(F)F)cc2)S(C)(=O)=O)cc1 (stereo not drawn),0,0,-
CC(=O)[C@@]1(O)CCC2C3CCC4=CC(=O)CC[C@]4(C)C3CC[C@@]21C (stereo partly drawn),-,0,0
C[C@@H]1CN([C@H](C)CO)C(=O)c2cc(NC(=O)Nc3ccccc3)ccc2O[C@H]1CN(C)C(=O)Nc1ccc(F)cc1,0,0,0
O=S(=O)(Nc1nc2ccccc2nc1Nc1ccccc1F)c1ccc(Cl)cc1,0,0,98.1
CNC[C@@H]1Oc2ccc(NC(=O)Cc3cn(C)c4ccccc34)cc2C(=O)N([C@@H](C)CO)C[C@H]1C,0,0,-
Cn1c(SCc2ccc(C(F)(F)F)cc2)nnc1-c1ccc(OCC(F)(F)F)nc1,0,0,74
CC1(C)CC[C@]2(C(=O)O)CC[C@]3(C)C(=CCC4[C@@]5(C)CC[C@H](O[C@@H]6O[C@H](CO)[C@@H](O)[C@H](O)[C@H]6O)[C@@](C)(CO)C5CC[C@]43C)[C@@H]2C1 (stereo partly drawn),-,-,88.5
CCOC(=O)c1cc2c(NC(C)=O)c(C(=O)OCC)sc2nc1C(F)(F)F,0,0,0
C[C@@H]1CCCCO[C@@H](CN(C)C(=O)CCC(F)(F)F)[C@@H](C)CN([C@H](C)CO)C(=O)c2cc(NC(=O)CCCN(C)C)ccc2O1,0,0,0
COc1ccc2c(c1)OCC(Cc1ccc(OC)c(OC)c1)C2=O (stereo not drawn),-,0,0
SMILES,PD-1 reverse act,MITF inh,Hedgehog inh
CCOc1ccc(S(=O)(=O)Nc2nc3ccccc3nc2Nc2ccccc2)cc1,0,0,?
COc1ccc2c(c1)O[C@@H]1COc3cc(OC)c(OC)cc3[C@@H]1C2=O,-,110,0
O=C(O)CCC(=O)Nc1cccc(C(F)(F)F)c1,-,0,-
COc1ccc(CN(C)C[C@H]2Oc3ccc(NC(=O)NC4CCCCC4)cc3CC(=O)N([C@H](C)CO)C[C@H]2C)cc1,-,0,0
Nc1cccc(-c2cc3c(Oc4cccc(O)c4)ncnc3[nH]2)c1,0,0,0
C[C@H]1CN([C@@H](C)CO)C(=O)c2cc(NC(=O)c3ccncc3)ccc2O[C@H]1CN(C)C(=O)Nc1ccc(F)cc1,0,0,-
CC1=C(C#N)C(c2ccccc2)C(C#N)=C(C)N1,0,0,0
O=C(Oc1ccc(N(Cc2ccco2)C2=NS(=O)(=O)c3ccccc32)cc1)c1ccco1,0,0,-
Cc1ccc(-c2nn3c(=O)c4ccccc4nc3c3ccccc23)cc1,0,0,-
CC(=O)O[C@@H]1CC2C(C)(C)C(=O)C=C[C@]2(C)C2CC[C@@]3(C)[C@H](c4ccoc4)OC(=O)[C@H]4O[C@]43[C@@]21C (stereo partly drawn),-,0,0
CCN(CC)c1c(C#N)c(SCC(=O)c2cccs2)cc2c1CCCC2,0,0,80.8
Cn1c(SCC(N)=O)nnc1-c1ccc(C(C)(C)C)cc1,0,0,-
CCCCCC(=O)O[C@]1(C(C)=O)CCC2C3CCC4=CC(=O)CC[C@]4(C)C3CC[C@@]21C (stereo partly drawn),-,0,96
Cc1cc(C)c2c(=O)[nH]c(SCC(=O)c3cccs3)nc2n1,0,0,-
CCOC(=O)CSc1nnc(-c2ccccc2)c(=O)n1-c1ccccc1,0,0,0

# Source: PubChem (Broad Institute)
